Values without a mark were called inactive. Calls of active or inactive are those of the source. Calls follow the shape of the dose curve; as a rule, active = well fitted curve in the direction sought with a large enough effect in the repeat runs; inconclusive = weak or mixed curves; inactive = flat fitted curve, though single readings scatter.
Assay: qHTS assay to test for compound auto fluorescence at 535 nm (green) in HEK293 cell free culture (AID 720682)
Details: cell-free medium, green autofluorescence 485/535 nm, active compounds read high; series mostly up to 91.3 µM; activity change: at the top concentration
Text: U.S. Tox21 Program National Center for Advancing Translational Sciences [NCATS] NIH Chemical Genomics Center [NCGC] U.S. Environmental Protection Agency [EPA] National Institutes of Environmental Health Sciences [NIEHS] National Toxicology Program [NTP] U.S. Food and Drug Administration [FDA] Tox21 Assay Overview: Compound auto fluorescence often interferes with screening of the compound library against various biological targets and signaling pathways. Some of these compounds may have fluorophoric properties. Such properties may interfere with the assay outputs resulting in false positives and/or negatives. To decrease such complications and ensure the compound activities are relevant in terms of biological response, the Tox21 10K compound library was screened for auto fluorescence. From the fluorophores used as reporter signals in our screening assays, the auto fluorescence equivalencies of compounds against three fluorophores have been evaluated: Triamterene, Fluorescein and Rose Bengal sodium for blue, green and red fluorescence, respectively. The fluorescence intensities were measured using Excitation/Emission wavelengths at 405/460nm, 485/535nm and 540/590nm for blue, green and red labels, respectively. This assay includes the green fluorescence data.
Tox21 Assay Protocol Summary: 5 uL of culture medium (DMEM containing 10% FBS) per well was dispensed into black wall/clear bottom 1536-well plates using a Multidrop Combi Dispenser (ThermoFisher Scientific, Waltham, MA). After 23 nL compound or DMSO vehicle was transferred into assay plate by a pintool work station (Kalypsys, San Diego, CA), fluorescence intensities in the assay plates were measured by an Envision (PerkinElmer, Shelton, CT) plate reader using three labels for measuring blue, green and red fluorescence at […] 460, 535 and 590nm respectively.
% is scaled to controls: 0 for no effect and ±100 for the full control effect.

SMILES	activity change	outcome
O=C(NS(=O)(=O)/C=C/c1cccs1)c1ccc(F)cc1Br	-0.111%	
CC(O)C1CCCCC1 (stereo not given)	-0.0234%	
CCCCOc1ccc(CC(=O)NO)cc1	0.0033% [at 18.6 µM]	
CCN1CCC[C@H]1CNC(=O)c1c(OC)ccc(Br)c1OC	-0.0321% [at 46 µM]	
CN1CCC(=C2c3ccccc3CCc3sccc32)CC1	0.0969% [at 46 µM]	
CN(c1nccc(=O)[nH]1)C1CCN(c2nc3ccccc3n2Cc2ccc(F)cc2)CC1	-0.0804% [at 46 µM]	
O=C(/C=C/c1ccc(O)c(O)c1)O[C@@H]1C[C@](O)(C(=O)O)C[C@@H](O)[C@H]1O	0.394% [at 95.7 µM]	
C1CCC2OC2C1 (stereo not given)	-0.0049% [at 95.7 µM]	
CC(=O)N(O)CCCCCNC(=O)CCC(=O)N(O)CCCCCNC(=O)CCC(=O)N(O)CCCCCN	0.033% [at 18.6 µM]	
CCCCCCCCCC(=O)OCC	0.0833%	
CC(C(=O)O)c1ccc(-c2ccccc2)c(F)c1 (stereo not given)		inactive
N#Cc1c(F)cccc1F	-0.0692%	
COCCOCCOCCOCCOC	0.0139%	
CN(C)C/C=C(/c1ccc(Br)cc1)c1cccnc1	-0.0273% [at 46 µM]	
S=C(S)NCCNC(=S)S	-0.0171%	
CCCCOCCOCCOCCOCCO	-0.0018%	
O=S1(=O)c2cccc3cccc(c23)N1CCCN1CCN(c2ccc(F)cc2)CC1	0.029% [at 46 µM]	
COCCCCCCCCOCCC[Si](C)(O[Si](C)(C)C)O[Si](C)(C)C	-0.0883%	
CCOC(=O)C1=C(C)NC(C)=C(C(=O)OC)C1c1cccc([N+](=O)[O-])c1 (stereo not given)	-0.0081% [at 46 µM]	
CC(C)NCC(O)c1cc(O)cc(O)c1 (stereo not given)	-0.0124% [at 46 µM]	

SMILES	activity change	outcome
CC(C)CCCC(C)CCO (stereo not given)	0.017%	
CC(C)(C)c1cc(O)c(C(C)(C)C)cc1O	-0.0079%	
Cc1ccc(O)c([C@H](CCN(C(C)C)C(C)C)c2ccccc2)c1	0.0224% [at 46 µM]	
COc1cc(C(C)(C)C)c(O)c(C(C)(C)C)c1	0.0618%	
O=C(CC(=O)c1ccccc1)c1ccccc1	-0.0189% [at 95.7 µM]	
NC(N)=N/N=C/c1c(Cl)cccc1Cl	0.0375% [at 46 µM]	
CCCCCCCC/C=C\CCCCCCCC(N)=O	-0.0776%	
CCCCCCCCN(C)C	0.127%	
Cc1cccc(OCCOc2cccc(C)c2)c1	-0.0783% [at 95.7 µM]	
c1ccc(CNCc2ccccc2)cc1	-0.129%	
CCCC[C@H]1CN(CC2CCOCC2)C(=O)OC12CCN(C1(C)CCN(C(=O)c3c(C)ncnc3C)CC1)CC2	0.0512%	
N[C@H]1C(O)O[C@H](CO)[C@H](O)[C@@H]1O (stereo not given in full)	-0.0642%	
CC1(C)[C@H]2CC[C@]1(C)[C@H](O)C2		inactive
O=S(=O)(O)c1ccc(O)c2ncccc12	0.0868%	
N#Cc1cc2ccccc2c2ccccc12	0.0419%	
CC[C@]12CCCN3CCc4c(n(c5ccccc45)C(=O)C1)[C@@H]32	0.026% [at 18.6 µM]	
CC(C)(C)c1cc(CO)cc(C(C)(C)C)c1O	-0.0998% [at 95.7 µM]	
O=C(O)COC(=O)Cc1ccccc1Nc1c(Cl)cccc1Cl	0.0139% [at 18.6 µM]	
Cn1sccc1=O	0.0604%	
Cc1ccc(C(C)c2ccc(C)c(C)c2)cc1C	-0.0441%	
